Records with an inconclusive call do not appear. A number with no mark means an inactive call. Active and inactive are the calls of the source. Calls follow the shape of the dose curve; as a rule, active = well fitted curve in the direction sought with a large enough effect; inconclusive = small, poorly fitted or top-dose-only effect, or another doubt; inactive = no such curve, though single readings can be large; an effect the other way counts as inactive or inconclusive.

This passage reports outcome and activity change, negative = inhibition results from PubChem BioAssay (NCATS).

The target in one experiment is Furin (Homo sapiens) (UniProt P09958). The experiment in a line: Furin counterscreen qHTS for Zika virus inhibitors (AID 1347149).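 Also: purified recombinant full-length human furin enzyme at 5 nM; fluorescence gain from furin cutting a BOC-RVRR-AMC peptide substrate over 15 min; top concentration of the series differs between compounds; plate controls were no-inhibitor control for no effect and no-enzyme control for full effect; nearly all actives have a fitted effect of over 70% in size.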 A digest of the protocol:
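Fluorogenic cleavage of BOC-RVRR-AMC (2 microM final, Km ~15 µM) was monitored (ex 340, em 450 nm) at 37C after 15 min RT preincubation of 5 nM furin with compounds in HEPES pH 7.0 buffer with CaCl2 and Triton X-100. Percent inhibition was fitted to a 4-parameter Hill curve.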

The nature of experiment [1]: ZIKV-mCherry secondary qHTS for Zika virus inhibitors (AID 1347158). Also: top concentration of the series differs between compounds. The gist of the method:
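After overnight seeding at 37 °C, Vero cells receive compound and then ZIKV-mCherry (MOI 1). Following 48-72 h infection, cells are fixed, counterstained with Hoechst, and imaged; percent infected cells is derived from an mCherry intensity cut-off of 450 RFU.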
In general terms: qHTS replaces the single test concentration by a dilution series.

For experiment [2], the system named is Zika virus NS2B-NS3 protease. Put plainly: Primary screen GU AMC qHTS for Zika virus inhibitors (AID 1347154).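 Also: 0% = no-inhibitor control and -100% = no-enzyme control; nearly all actives have a fitted effect of over 70% in size.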 A digest of the protocol: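 Fluorogenic AMC-substrate cleavage by noncovalent NS2B-NS3 protease complex (25 nM, pH 8.0 Tris buffer with Tween 20) followed for 15 minutes at room temperature (~20% conversion). Percent inhibition from ex340/em450 signal change, fitted by 4-parameter Hill equation.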

Furin (Homo sapiens), sequence (P09958 whole entry, looked up): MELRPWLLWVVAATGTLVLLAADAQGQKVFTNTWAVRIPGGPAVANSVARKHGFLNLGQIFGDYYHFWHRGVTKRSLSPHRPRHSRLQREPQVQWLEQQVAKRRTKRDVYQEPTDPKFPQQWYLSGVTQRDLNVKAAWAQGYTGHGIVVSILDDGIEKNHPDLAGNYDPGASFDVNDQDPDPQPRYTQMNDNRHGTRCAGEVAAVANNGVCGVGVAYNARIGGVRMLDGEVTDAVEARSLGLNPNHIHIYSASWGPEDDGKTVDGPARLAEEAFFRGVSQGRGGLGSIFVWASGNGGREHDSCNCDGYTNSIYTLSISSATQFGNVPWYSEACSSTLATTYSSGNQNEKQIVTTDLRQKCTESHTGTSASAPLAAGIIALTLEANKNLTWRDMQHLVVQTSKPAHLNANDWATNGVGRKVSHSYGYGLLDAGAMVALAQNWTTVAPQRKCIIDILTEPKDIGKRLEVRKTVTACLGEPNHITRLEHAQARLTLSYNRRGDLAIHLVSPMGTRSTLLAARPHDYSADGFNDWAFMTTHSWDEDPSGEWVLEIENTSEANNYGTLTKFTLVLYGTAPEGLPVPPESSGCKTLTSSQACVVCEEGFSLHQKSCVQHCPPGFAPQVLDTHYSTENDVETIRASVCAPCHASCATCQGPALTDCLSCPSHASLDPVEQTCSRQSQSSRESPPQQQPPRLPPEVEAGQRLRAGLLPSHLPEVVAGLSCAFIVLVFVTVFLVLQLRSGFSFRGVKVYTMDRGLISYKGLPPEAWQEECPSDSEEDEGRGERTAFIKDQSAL

In the case of `Cc1cc(-c2ccc(N=Nc3ccc4c(S(=O)(=O)O)cc(S(=O)(=O)O)c(N)c4c3O)c(C)c2)ccc1N=Nc1ccc2c(S(=O)(=O)O)cc(S(=O)(=O)O)c(N)c2c1O`, the outcome (with Furin (Homo sapiens); in experiment [1]) was inactive. In the case of `CC/C=C\C/C=C\C/C=C\CCCCCCCC(=O)O`, the activity change, negative = inhibition in experiment [2] was -0.651% [at 6.83 µM]. Still for that read-out and setting: as for `CCCCC[C@H](O)/C=C/[C@H]1[C@H](O)CC(=O)[C@@H]1CCCCCCC(=O)O`, the figure is 5.76% [at 6.83 µM].
